Source: PubChem (The Scripps Research Institute Molecular Screening Center)
Most compounds without a hit are left out; they make up all but 3.4% or so of the library.
MITF inh = blocks human microphthalmia-associated transcription factor; AlphaScreen MITF homodimerization, bead proximity signal; inhibition, % at 2.6 µM; O75030; 650,000 compounds, 0.91% hits; AID 1259374; in the data active = inhibition above about 50%
FBW7 activator = activators of human E3 ligase FBW7; AlphaScreen FBW7–phospho-cyclin E peptide binding, activator screen; Q969H0; normalized activity (activation), % at 26.1 µM; AID 1259310; 650,000 compounds, 0.13% hits; in the data active = normalized activity above about 1.9%;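 also: purified mutant Fbw7 with reduced substrate affinity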
Target sequence (Q969H0 whole entry, looked up): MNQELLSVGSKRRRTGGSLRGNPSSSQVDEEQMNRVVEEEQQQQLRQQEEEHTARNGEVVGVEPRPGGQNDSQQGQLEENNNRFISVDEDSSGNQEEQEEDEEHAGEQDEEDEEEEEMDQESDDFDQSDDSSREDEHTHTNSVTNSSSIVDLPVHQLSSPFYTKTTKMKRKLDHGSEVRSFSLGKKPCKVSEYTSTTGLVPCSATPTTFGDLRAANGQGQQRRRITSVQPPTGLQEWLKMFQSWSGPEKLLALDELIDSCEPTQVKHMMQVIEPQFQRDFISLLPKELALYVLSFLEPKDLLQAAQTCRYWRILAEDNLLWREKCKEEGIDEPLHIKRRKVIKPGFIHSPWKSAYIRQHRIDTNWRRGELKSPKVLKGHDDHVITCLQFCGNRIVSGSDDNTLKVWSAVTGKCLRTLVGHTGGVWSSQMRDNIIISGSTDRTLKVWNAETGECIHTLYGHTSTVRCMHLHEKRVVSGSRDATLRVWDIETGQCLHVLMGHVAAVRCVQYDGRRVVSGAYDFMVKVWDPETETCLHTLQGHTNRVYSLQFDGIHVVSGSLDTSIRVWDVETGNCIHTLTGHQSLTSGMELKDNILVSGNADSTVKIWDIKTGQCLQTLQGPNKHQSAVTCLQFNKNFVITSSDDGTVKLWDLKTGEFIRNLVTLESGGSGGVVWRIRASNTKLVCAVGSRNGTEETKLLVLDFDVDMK
GPR151 ag = activators of human GPR151 | 650,000 compounds, 1% hits | Q8TDV0 | PathHunter beta-arrestin GPR151 cells, luminescence | activation, % at 11.2 µM; in the data active = activation above about 4.9%
TEAD-YAP inh = TEAD-YAP interaction inhibition | HEK-TIYL cells, TEAD-Gal4/YAP UAS-luciferase luminescence | inhibition, % at 9.12 µM | 640,000 compounds, 1.4% hits; in the data active = inhibition above about 32%
Large screens that a line does not name were inactive; ! = not active in a repeat.

CC(C)C(=O)Nc1ccc(-c2nc3cccnc3s2)cc1	TEAD-YAP inh 87
CCOc1ccc2[nH]cc(C(=O)NCc3cccnc3)c(=O)c2c1	TEAD-YAP inh 41
Cc1nc2ncnn2c(C)c1CCC(=O)Nc1cccc(-c2nc3ccccc3[nH]2)c1	none
COc1cc(OC)cc(C(=O)OCCN(C2=NS(=O)(=O)c3ccccc32)c2ccccc2Cl)c1	none
CCN(c1ccccc1)S(=O)(=O)c1ccc(OC)c(N)c1	TEAD-YAP inh 52
Cc1noc(C)c1C(=O)NCC1Cc2cc(-c3ccc(S(C)(=O)=O)cc3)ccc2O1 (configuration not stated)	none
CCS(=O)(=O)N1CCN(Cc2cc(Br)ccc2O)CC1	MITF inh 54.2
CCN1CCN(c2ccccc2NC(=O)CCC(=O)O)CC1	none
O=C(c1ccc(-c2nnc(-c3ccccc3)o2)cc1)N1CCCCC1	TEAD-YAP inh 51.4
COc1cccc2sc(=NC(=O)c3cccc4ccccc34)n(C)c12	none
O=C(Cc1cccs1)Nc1cccc(-c2ccc(N3CCCCC3)nn2)c1	TEAD-YAP inh 51.5
COc1ccc(CCNc2nc(-c3c(C)nn(C)c3C)nc3c2ncn3-c2ccsc2)cc1	none
Cc1ccc(OCC(=O)Nc2cccc(C(=O)O)c2)cc1C	none
CCOC(=O)CN1CCN(c2ccc(Br)cn2)CC1	TEAD-YAP inh 44
COc1cccc2c(SCC(=O)Nc3ccc4c(c3)OCCO4)nccc12	TEAD-YAP inh 50.9
Cc1c(O)ccc2c(CN3CCN(Cc4ccc5c(c4)OCO5)CC3)cc(=O)oc12	none
Oc1c(C(c2ccccc2Cl)N2CCOCC2)ccc2cccnc12 (configuration not stated)	MITF inh 62, TEAD-YAP inh 84
Cc1ccc(NC(=O)CCS(=O)(=O)c2ccc(C)c(C)c2)cc1	none
O=c1nc(SCc2ccc(Cl)c(Cl)c2)c2c(n1CC1CCCO1)CCCC2 (configuration not stated)	none
C[C@H]1Cc2c(-c3ccccc3)nc3c(c2CO1)CN(C(=O)Cc1cccs1)CC3	none (no result: TEAD-YAP inh)
Cc1ccc(NC2OC(C)C(O)C(O)C2O)cc1C (configuration not stated)	FBW7 activator 2.5
CCOC(=O)c1c2c(n(C)c1CN(C)C)C(=O)C(=O)c1ccc(Br)cc1-2	TEAD-YAP inh 96
CCN(CC)c1ccc(/C=N/N=C(N)N)c(O)c1	TEAD-YAP inh 50
COc1ccc(-c2c(C)nn3c(NCc4cccnc4)cc(C)nc23)cc1	none
Cc1cccc(Nc2ncnc3[nH]ncc23)c1	none
FC(F)(F)c1cnc(Nc2ccccn2)cc1Nc1ccccn1	TEAD-YAP inh 54
Cn1cc(C(=O)N/N=C/c2c[nH]c3ccccc23)c2ccccc21	TEAD-YAP inh 37
CC(=NCCCN1CCOCC1)c1c(C)[nH]n(-c2nc3ccccc3s2)c1=O	TEAD-YAP inh 33!
c1csc(Cn2nnnc2CN2CCN(C3CCCC3)CC2)c1	none
CN1CCN(C(=O)c2ccc(-c3nc(C(=O)Nc4ccc(Oc5ccccc5)cc4)cs3)cc2)CC1	TEAD-YAP inh 44
COc1cc(Br)cc(/C=N/NC2=NS(=O)(=O)c3ccccc32)c1O	none
COc1ccc2nc(C)cc(Nc3ccc(N(C)C)cc3)c2c1	none
CS(=O)(=O)C1=NSC2=NC(=O)/C(=C\c3ccc(SCc4ccco4)o3)C(=N)N21	MITF inh 72
Clc1cc(Cl)c2c(c1)C1C=CCC1C(c1ccccc1)N2 (configuration not stated)	none
COc1ccc(CC(=O)Nc2cccc(-c3nc4ncccc4o3)c2)cc1OC	TEAD-YAP inh 70.7
c1ccc(-c2nc3cnccn3c2NCc2ccc3c(c2)OCO3)cc1	none
COc1ccc(CN2CCCC(C(=O)N3CCCC3)C2)cc1 (configuration not stated)	none
O=C(N/N=C\c1ccc([N+](=O)[O-])o1)c1ccccc1-n1cccc1	TEAD-YAP inh 49
CCOc1cccc2cc(C(=O)NC(C)=O)c(=Nc3ccc(C(C)=O)cc3)oc12	none
Oc1c(C(Nc2ccccn2)c2ccc(C(F)(F)F)cc2)ccc2cccnc12 (configuration not stated)	TEAD-YAP inh 45.6
O=c1oc2c(-c3ccccc3[N+](=O)[O-])cc(O)cc2s1	none
c1ccc(-c2cn3c4c(nnc3n2)CCCC4)cc1	TEAD-YAP inh 44
COc1cccc(OC)c1C(=O)Nc1ccc([N+](=O)[O-])cn1	none
COc1ccc(C(=O)NC(c2ccc(Cl)cc2)c2cc(Cl)c3cccnc3c2O)cc1 (configuration not stated)	none
CC(C)CS(=O)(=O)C1=NSC2=NC(=O)/C(=C\c3ccc(Br)o3)C(=N)N21	MITF inh 77
O=C(Nc1ccc(N2CCCCC2)c(C(=O)O)c1)c1ccco1	none
COc1ccc(CCNc2ncnc3c2oc2ccccc23)cc1OC	TEAD-YAP inh 46
COc1ccc(/C=C2\SC(=Nc3ccccc3)NC2=O)c2ccccc12	TEAD-YAP inh 63
CC(C)(C)c1ccc(C2/C(=C(/O)c3ccc(Cl)cc3)C(=O)C(=O)N2Cc2cccnc2)cc1 (configuration not stated)	none
C=CCc1ccccc1OCc1nnc(SCC(N)=O)n1-c1ccccc1	none
O=C(c1ccccc1)N1C(=O)c2ccccc2C1=O	FBW7 activator 2.5
CC(=O)c1ccc(N=Nc2c(C)[nH][nH]c2=O)cc1	none
OC1CCC(Nc2nccc(NCc3ccccc3)n2)CC1 (configuration not stated)	none
CCc1ccccc1Nc1nc(N)nc(Cn2nnc(-c3ccccc3)n2)n1	TEAD-YAP inh 39
NC(=O)c1c(Cl)nsc1Cl	TEAD-YAP inh 65
COc1ccc(CCNc2cc(N3CCN(CCO)CC3)ccc2[N+](=O)[O-])cc1OC	TEAD-YAP inh 64
CCc1ccc(-c2cc(C(=O)N3CCN(c4ncccn4)CC3)c3ccccc3n2)s1	TEAD-YAP inh 33.1
Nc1c(Br)cc(O)c2c1C(=O)c1ccccc1C2=O	none
N#CC1=C(N)Oc2c(sc3ccccc23)C1c1cccc([N+](=O)[O-])c1 (configuration not stated)	TEAD-YAP inh 53.1
COc1ccc(S(=O)(=O)N(Cc2ccccc2)c2ccccc2C(=O)NC2CC2)cc1	TEAD-YAP inh 46.9
COc1ccccc1C(=O)N1CCN(Cc2ccc3c(c2)OCO3)CC1	none
O=C1OC2(CCCCC2)OC(=O)C1=Cc1ccc(Br)o1	MITF inh 74
CCCC(C)NC(=O)c1ccc(CN(c2ccccc2)S(C)(=O)=O)cc1 (configuration not stated)	none
O=C1/C(=C\c2ccco2)SC(=S)N1CCC(=O)N(CCO)c1ccccc1	none
Cc1cc([N+](=O)[O-])ccc1-c1ccc(/C=C2/C(=O)NC(=O)N(Cc3ccco3)C2=O)o1	MITF inh 67.8
N#C/C(=C/c1ccccc1O)C(=O)Nc1ccc(O)cc1	TEAD-YAP inh 71
COCC(=O)NC1CCN(C(=S)Nc2ccccc2Cl)CC1	none
Cc1ccc(OCCN2CCNCC2)c(C)c1	none
